Experimental findings from PubChem BioAssay (NCI) are described below.

Compounds without any hit were thinned out: in the full panel of roughly 83,000, 20% have a hit.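 Single-dose data. Exposure time 48 hours. Values below 10 considered active.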 Values without a mark were called inactive. Activity calls are given as the source filed them.

In this assay the test system is SF-539 CNS. The assay is described as follows: NCI-60 one-dose screen, 48 h (100 = growth as untreated, 0 = no growth, -100 = all killed). The settings on record: 10 µM unless noted.
With `CCCC[C@H](NC(=O)[C@H]1CCCCN1C)C(=O)N(C)[C@H](C[C@@H](OC(C)=O)c1nc(C(=O)N[C@@H](Cc2ccccc2)C[C@H](C)C(=O)OCC)cs1)C(C)C`, the growth was -11.1% (active).
Next, `O=C([O][Hg][CH2]C1OCCOC1[CH2][Hg][O]C(=O)c1ccccc1)c1ccccc1` (stereo not drawn): 79.8%; `Cn1cc(-c2csc(-c3cn(CCN4CCOCC4)c4ccccc34)n2)c2cccnc21`: 73.2%.
The value for `O=C(O)c1c(Cl)n(Cc2ccc(O)cc2)c2ccc(O)cc12` was 98.8%; that for `CCCCCCCCCCCCCCCCCCOc1ccccc1COP(=O)(O)OOCC[N+](C)(C)C` was 7.74% (active).
Next, `CC(C)(C)N1CC1C#N` (stereo not drawn): 103%.
`COC(=O)[C@@H](C)C[C@H](Cc1ccc2ccccc2c1)NC(=O)c1csc([C@@H](C[C@H](C(C)C)N(C)C(=O)[C@@H](NC(=O)[C@H]2CCCCN2C)C(C)C)OC(C)=O)n1`: the growth was 10.4%.
The value for `CCCCC1(CCC)C(=O)NC(=S)NC1=O` was 94.9%; that for `Nc1ccc(Cl)cc1` was 96.6%.
The value for `COc1ccc([As]=[As]c2ccc(OC)c(NCS(=O)(=O)O)c2)cc1NCS(=O)(=O)O` (stereo not drawn) was 2.54% (active).
Consider `CC1(C)C(C(=O)c2cn(CCCCF)c3ccccc23)C1(C)C`, for which the growth was 93.2%.
Next, `O=[N+]([O-])c1ccc([Se]C2CCCCC2Cl)c([N+](=O)[O-])c1` (stereo not drawn): -87.3% (active); `COP(=O)(OC)C(O)c1ccc(Cl)cc1` (stereo not drawn): 103%.
Next, `Cc1cnc(/C=C/C(=O)O)cc1-c1cc2c(cc1C)C(C)(C)CCC2(C)C`: 84.3%.
Next, `COC(=O)[C@H](C[C@H](Cc1ccccc1)NC(=O)c1csc([C@@H](C[C@H](C(C)C)N(C)C(=O)[C@@H](NC(=O)[C@H]2CCCCN2C)C(C)C)OC(C)=O)n1)NC(=O)OCc1ccccc1`: -21.7% [8.5 µM] (active); `Cc1ccc2c(C(C[N+](=O)[O-])c3cccs3)c(-c3ccccc3)[nH]c2c1` (stereo not drawn): 6.62% (active); `CCOC(=O)[C@@H](C)C[C@H](Cc1ccccc1)NC(=O)c1csc([C@@H](C[C@H](C(C)C)N(C)C(=O)[C@@H](NC(=O)[C@H]2CCCCN2C)C(C)(C)C)OC(C)=O)n1`: -13.6% (active).
In the case of `NC(=O)C(Br)c1ccccc1` (stereo not drawn), the growth is 109%.
The value for `CC(=O)O[C@H](C[C@H](C(C)C)N(C)C(=O)[C@@H](NC(=O)[C@H]1CCCCN1C)C(C)C)c1nc(C(=O)N[C@@H](Cc2ccccc2)C[C@H](C)C(=O)O)c(CCOCc2ccccc2)s1` was -31.5% (active).
The value for `O=NN1CCCc2cccc(O)c21` was -32.8% (active); that for `C#C[C@]1(OC(=O)CCCCCC)CC[C@H]2[C@@H]3CCC4=CC(=O)CC[C@@H]4[C@H]3CC[C@@]21C` was 47.9%; that for `CC(=O)OC1C(OC/C2=C/C3[C@@H](C(C)C)CC=C(C)[C@@H]3CC(OC(=O)/C=C/c3cn(C)cn3)[C@]3(C)C=C[C@@]2(O)O3)OCC(O)C1O` (stereo partly drawn) was 11.9%.
As to `COC1CC2c3ccccc3C1C(C)=[N+]2C` (stereo not drawn), the growth was 102%.
Next, `NC(=O)CNc1ccc([As]=[As]c2ccc(NCC(N)=O)cc2)cc1` (stereo not drawn): 0.244% (active); `CCCCCN(CCCCC)CC(O)c1cc(Cl)ccc1OC` (stereo not drawn): 53.2%; `ClC1=C(Cl)C(Cl)(C2(Cl)C(Cl)=C(Cl)C(Cl)=C2Cl)C(Cl)=C1Cl`: -59% (active).
Next, `CCOC(=O)[C@@H](C)C[C@H](Cc1ccccc1)NC(=O)c1nc([C@@H](C[C@H](C(C)C)N(C)C(=O)[C@@H](NC(=O)[C@H]2CCCCN2C)C(C)C)OC(C)=O)sc1CCOCc1ccccc1`: -69.2% (active).
The value for `COC(=O)N[C@H]1CCc2c(Br)c(OC)c(OC)c(OC)c2-c2ccc(SC)c(=O)cc21` was -6.59% (active).
For `O=C(CC1(O)C(=O)Nc2ccc(Br)cc21)c1ccc(C(=O)NCC2CCC3(CC2)OOC2(CCCCC2)OO3)cc1` (stereo not drawn), the growth is 55%.
Next, `C=C1C(=O)O[C@H]2[C@H]1CC/C(COC(=O)C(=O)c1cn(Cc3ccccc3)c3ccccc13)=C\CC[C@@]1(C)O[C@@H]21`: -51.3% (active).
Next, `O=C1C2C(C(=O)[N]1[Hg][c]1cccs1)C1(Cl)C(Cl)=C(Cl)C2(Cl)C1(Cl)Cl` (stereo not drawn): 12.6%.
Next, `O=C1CN=C(c2ccc(Cl)cc2)c2sccc2N1`: 93.4%.
As to `O=C1NC(=O)C(=Cc2cccn2CCCCCn2c3ccccc3c(=O)c3ccccc32)C(=O)N1`, the growth is 102%.
